Source: PubChem BioAssay (NCATS)
Inconclusive results are not listed. A call without a number means that no potency is given here. Activity calls are given as the source filed them. Calls follow the shape of the dose curve; as a rule, active = well fitted inhibition curve with a large enough effect; inconclusive = small, poorly fitted or top-dose-only effect; inactive = flat fitted curve, though single readings scatter.

What was measured:
Test in all cases: qHTS profiling for inhibitors of Plasmodium falciparum proliferation (AID 504749); also: nearly all actives have a fitted effect of over 60% in size
Details in all cases: P. falciparum in erythrocytes, SYBR Green DNA, 72 h; series mostly up to 28.7 µM
ECU = test system: ECU
Procedure, shortened: (§1)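 SYBR Green fluorescence of parasite DNA, read after lysis and overnight dark incubation, measured growth over 72 h in erythrocyte culture at 0.3% parasitemia and 2.5% hematocrit. Data normalised to DMSO and 0.29 uM artemisinin, with plate-drift correction.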

FAB9 = test system: FAB9
Procedure, shortened: as §1

GB4 = test system: GB4
Procedure, shortened: as §1

HB3 = test system: HB3
Procedure, shortened: as §1

ICS = test system: ICS
Procedure, shortened: as §1

JCK = test system: JCK
Procedure, shortened: as §1

N140 = test system: N140
Procedure, shortened: as §1

P93_24 = test system: P93_24
Procedure, shortened: as §1

P94_40 = test system: P94_40
Procedure, shortened: as §1

PAD = test system: PAD
Procedure, shortened: as §1

PC15 = test system: PC15
Procedure, shortened: as §1

PC26 = test system: PC26
Procedure, shortened: as §1

PC49 = test system: PC49
Procedure, shortened: as §1

SC27B = test system: SC27B
Procedure, shortened: as §1

TAB109 = test system: TAB109
Procedure, shortened: as §1

TAB113 = test system: TAB113
Procedure, shortened: as §1

TAB165 = test system: TAB165
Procedure, shortened: as §1

W2 = test system: W2
Procedure, shortened: as §1
Potency is read from the fitted curve at half-maximal effect.

SMILES | Potency (ECU) | Potency (FAB9) | Potency (GB4) | Potency (HB3) | Potency (ICS) | Potency (JCK) | Potency (N140) | Potency (P93_24) | Potency (P94_40) | Potency (PAD) | Potency (PC15) | Potency (PC26) | Potency (PC49) | Potency (SC27B) | Potency (TAB109) | Potency (TAB113) | Potency (TAB165) | Potency (W2)
CC(=O)Nc1ccc(OC(=O)c2ccccc2O)cc1 | inactive | inactive | inactive | inactive | inactive | inactive | inactive | inactive | inactive | inactive | inactive | inactive | inactive | inactive | inactive | inactive | inactive | inactive
O=C(CCCCCCCCCCCCC1CCCC1)Nc1ccc(S(=O)(=O)c2ccc(NC(=O)CCCCCCCCCCCCC3CCCC3)cc2)cc1 | inactive | inactive | inactive | inactive | inactive | inactive | inactive | inactive | inactive | inactive | inactive | inactive | inactive | inactive | inactive | inactive | inactive | inactive
CC(CC=O)CCCC(C)(C)O (configuration not stated) | inactive | inactive | inactive | inactive | inactive | inactive | inactive | inactive | inactive | inactive | inactive | inactive | inactive | inactive | inactive | inactive | inactive | inactive
CC(C)CCC[C@@H](C)[C@H]1CC[C@H]2[C@@H]3CC=C4C[C@@H](O)CC[C@]4(C)[C@H]3CC[C@]12C | inactive | inactive | inactive | inactive | inactive | inactive | inactive | inactive | inactive | inactive | inactive | inactive | inactive | inactive | inactive | inactive | inactive | inactive
CNC(=O)C[C@@H](N)C(=O)N[C@@H](C(=O)N[C@@H]1C(=O)N2[C@@H]1SC(C)(C)[C@@H]2C(=O)O)c1ccc(O)cc1 | inactive | inactive | inactive | inactive | inactive | inactive | inactive | inactive | inactive | inactive | inactive | inactive | inactive | inactive | inactive | inactive | inactive | inactive
O[C@@H]([C@H](O)[C@H](O)CBr)[C@H](O)CBr | inactive | inactive | inactive | inactive | inactive | inactive | inactive | inactive | inactive | inactive | inactive | inactive | inactive | inactive | inactive | inactive | inactive | inactive
CC12CCC(C1)C(C)(C)C2=O (configuration not stated) | inactive | inactive | inactive | inactive | inactive | inactive | inactive | inactive | inactive | inactive | inactive | inactive | inactive | inactive | inactive | inactive | inactive | inactive
NCCN | inactive | inactive | inactive | inactive | inactive | inactive | inactive | inactive | inactive | inactive | inactive | inactive | inactive | inactive | inactive | inactive | inactive | inactive
C=CC(=O)O | inactive | inactive | inactive | inactive | inactive | inactive | inactive | inactive | inactive | inactive | inactive | inactive | inactive | inactive | inactive | inactive | inactive | inactive
NC(N)=O | inactive | inactive | inactive | inactive | inactive | inactive | inactive | inactive | inactive | inactive | inactive | inactive | inactive | inactive | inactive | inactive | inactive | inactive
CC(=O)NCCCS(=O)(=O)O | inactive | inactive | inactive | inactive | inactive | inactive | inactive | inactive | inactive | inactive | inactive | inactive | inactive | inactive | inactive | inactive | inactive | inactive
O=C1N=C2SCCN2C(=O)C1Cc1ccc(Cl)cc1 (configuration not stated) | inactive | inactive | inactive | inactive | inactive | inactive | inactive | inactive | inactive | inactive | inactive |  | inactive | inactive | inactive | inactive | inactive | inactive
COc1ccc(/C=C/C(=O)OCCC(C)C)cc1 | inactive | inactive | inactive | inactive | inactive | inactive |  | inactive | inactive | inactive | inactive | inactive | inactive | inactive | inactive | inactive | inactive | inactive
CNC(=O)c1c(I)c(C(=O)NCC(=O)Nc2c(I)c(C(=O)O)c(I)c(C(=O)NCCO)c2I)c(I)c(N(C)C(C)=O)c1I | inactive | inactive | inactive | inactive | inactive | inactive | inactive | inactive | inactive | inactive | inactive | inactive | inactive | inactive |  | inactive | inactive | inactive
O=C(O)CC/C=C\CC[C@@H]1[C@@H](N2CCCCC2)[C@@H](O)C[C@@H]1OCc1ccc(-c2ccccc2)cc1 | inactive | inactive | inactive | inactive |  | inactive | inactive | inactive | inactive | inactive | inactive | inactive | inactive | inactive | inactive | inactive | inactive | 
Cc1cc2nc3c(=O)[nH]c(=O)nc-3n(C[C@H](O)[C@H](O)[C@H](O)COP(=O)(O)OP(=O)(O)OC[C@H]3O[C@@H](n4cnc5c(N)ncnc54)[C@H](O)[C@@H]3O)c2cc1C | inactive | inactive | inactive | inactive | inactive | inactive | inactive | inactive | inactive | inactive | inactive |  | inactive | inactive | inactive | inactive | inactive | inactive
CC1=CC(=C(c2ccc(N)cc2)c2ccc(N)cc2)C=CC1=N | 2.24 µM (active) | 11.2 µM (active) | 0.536 µM (active) | 8.91 µM (active) | 1.26 µM (active) |  | 2.24 µM (active) | 2.51 µM (active) | 1.41 µM (active) | 2.51 µM (active) | 11.2 µM (active) | 5.36 µM (active) |  | 3.16 µM (active) | 2.24 µM (active) | 1.41 µM (active) | 2 µM (active) | 0.536 µM (active)
CCOC(=O)[C@@H](N)CS | inactive | inactive | inactive | inactive | inactive | inactive | inactive | inactive | inactive | inactive | inactive | inactive |  | inactive | inactive | inactive | inactive | inactive
CCN(CC)C(=O)c1cccnc1 | inactive | inactive | inactive | inactive | inactive | inactive | inactive | inactive | inactive | inactive | inactive |  | inactive | inactive | inactive | inactive | inactive | inactive
NC(=O)C1c2ccccc2CCc2ccccc21 | inactive | inactive | inactive | inactive | inactive | inactive |  |  |  | inactive | inactive | inactive | inactive | inactive | inactive | inactive | inactive | inactive
O=C1NCCN1c1ncc([N+](=O)[O-])s1 | inactive | inactive | inactive | inactive | inactive | inactive | inactive | inactive | inactive | inactive | inactive | inactive |  | inactive |  | inactive | inactive | inactive
CO[C@H]1C[C@@H]2CC[C@@H](C)[C@@](O)(O2)C(=O)C(=O)N2CCCC[C@H]2C(=O)O[C@H]([C@H](C)C[C@@H]2CC[C@@H](OC(=O)C(C)(CO)CO)[C@H](OC)C2)CC(=O)[C@H](C)/C=C(\C)[C@@H](O)[C@@H](OC)C(=O)[C@H](C)C[C@H](C)/C=C/C=C/C=C/1C | inactive | inactive | inactive | inactive | inactive | inactive | inactive | inactive | inactive | inactive | inactive | inactive | inactive | inactive | inactive | inactive | inactive | inactive
S=C1SCN(Cc2ccccc2)CN1Cc1ccccc1 | inactive | inactive | inactive | inactive | inactive | inactive | inactive |  | inactive | inactive | inactive | inactive | inactive | inactive | inactive | inactive | inactive | inactive
CC(=O)Oc1cccc(C(=O)O)c1OC(C)=O | inactive | inactive | inactive | inactive | inactive | inactive | inactive | inactive | inactive | inactive | inactive | inactive | inactive | inactive |  | inactive | inactive | inactive
Cn1cc(NC(=O)c2cc(NC(=O)c3cc(NC=O)cn3C)cn2C)cc1C(=O)NCCC(=N)N | 10 µM (active) | 11.2 µM (active) | 7.57 µM (active) | 10 µM (active) | 3.55 µM (active) | 12.6 µM (active) | 5.01 µM (active) | 5.01 µM (active) | 4.47 µM (active) | 5.01 µM (active) | 7.08 µM (active) | 13.5 µM (active) |  | 11.2 µM (active) | 5.01 µM (active) | 5.01 µM (active) | 5.01 µM (active) | 4.78 µM (active)
Cc1cccc(Nc2ncccc2C(=O)O)c1C | inactive | inactive | inactive | inactive | inactive | inactive | inactive | inactive | inactive | inactive | inactive | inactive | inactive | inactive |  |  | inactive | inactive
CC(C)Cc1ccc([C@@H](C)C(=O)NS(C)(=O)=O)cc1 | inactive | inactive | inactive | inactive | inactive | inactive | inactive | inactive | inactive | inactive | inactive | inactive | inactive | inactive |  | inactive | inactive | inactive
CC(C)(C)CC(C)(C)c1ccc(OCCO)cc1 | inactive | inactive | inactive | inactive | inactive | inactive |  | inactive | inactive | inactive | inactive | inactive | inactive | inactive | inactive | inactive |  | inactive
O=C(O)c1cc(N=Nc2ccc(O)c(C(=O)O)c2)ccc1O | inactive | inactive | inactive | inactive |  | inactive | inactive | inactive | inactive | inactive | inactive | inactive | inactive | inactive | inactive | inactive | inactive | 
